Laboratory results from the supplement of paper PMC6555819.

How the values were obtained:
Assay in all cases: PBM binding z-score (relative to random genomic background probes); higher = stronger binding; sequences stand for … in GC…GCGATTGACAGCGTAGAATGAAGG
[1] = tested on: PPARg:RXRa DBDmut IVT, anti-RXR (DBD mutation: RXRa K156A/R161A, NR concentration 270 nM, RXRa partner concentration 90 nM)
Outline: (§1)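 Antibodies against each partner of ligand-free nuclear receptor dimers (one per run) detected binding on custom Agilent 4×180K protein-binding microarrays after 1 h incubation. The double-stranded probes had 34-nt variable regions carrying direct-repeat seeds, single-nucleotide variants, half-site ablations and random human genomic background sequences. Binding z-scores, from regression-normalized fluorescence, use the random background probes as reference.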

[2] = tested on: PPARg:RXRa IVT, anti-PPARg (NR concentration 270 nM, RXRa partner concentration 90 nM)
Outline: as §1

[3] = tested on: PPARg homodimer (NR concentration 180 nM)
Outline: as §1

[4] = tested on: PXR:RXRa (NR concentration 270 nM, RXRa partner concentration 90 nM)
Outline: as §1

[5] = tested on: PXR homodimer (NR concentration 270 nM)
Outline: as §1

[6] = tested on: RARa:RXR (NR concentration 270 nM, RXRa partner concentration 90 nM)
Outline: as §1

[7] = tested on: RARa homodimer (NR concentration 270 nM)
Outline: as §1

[8] = tested on: RARb:RXRa (NR concentration 270 nM, RXRa partner concentration 90 nM)
Outline: as §1

[9] = tested on: RARb homodimer (NR concentration 270 nM)
Outline: as §1

[10] = tested on: RARg:RXRa (NR concentration 270 nM, RXRa partner concentration 90 nM)
Outline: as §1

[11] = tested on: RARg homodimer (NR concentration 270 nM)
Outline: as §1

[12] = tested on: RXRa DBDmut IVT, anti-RXR (DBD mutation: RXRa K156A/R161A, NR concentration 90 nM)
Outline: as §1

[13] = tested on: RXRa homodimer (NR concentration 180 nM)
Outline: as §1

[14] = tested on: THRa:RXRa (NR concentration 90 nM, RXRa partner concentration 90 nM)
Outline: as §1

[15] = tested on: THRa homodimer (NR concentration 90 nM)
Outline: as §1

[16] = tested on: VDR homodimer (NR concentration 270 nM)
Outline: as §1

| Sequence | PBM binding z-score [1] | PBM binding z-score [2] | PBM binding z-score [3] | PBM binding z-score [4] | PBM binding z-score [5] | PBM binding z-score [6] | PBM binding z-score [7] | PBM binding z-score [8] | PBM binding z-score [9] | PBM binding z-score [10] | PBM binding z-score [11] | PBM binding z-score [12] | PBM binding z-score [13] | PBM binding z-score [14] | PBM binding z-score [15] | PBM binding z-score [16] |
| --- | --- | --- | --- | --- | --- | --- | --- | --- | --- | --- | --- | --- | --- | --- | --- | --- |
| CCGAGTAGGTTACGAGCGGGCATTCAGTGCGAAT | 4.42 | 2.97 | 0.117 | 1.73 | 0.506 | 0.0464 | -0.596 | 0.908 | 0.628 | 0.683 | 0.688 | 0.309 | 0.313 | 1.23 | -0.803 | -0.206 |
| CCGAGTAGTTTACGAGGGGGCATTCAGTGCGAAT | 1.32 | 0.828 | 0.86 | 3.29 | 4.22 | 2.06 | 0.00505 | 1.4 | 1.7 | 1.92 | 1.48 | 2.08 | 1.37 | 2.54 | 0.595 | 3.37 |
| CTACGTAGGTTAAGGGGGTCATTCAGTTTGAAAG | 2.95 | 4.54 | 2.77 | 5.94 | 11.4 | 6.06 | 0.985 | 3.63 | 3.61 | 5.6 | 4.1 | 1.87 | 6.27 | 3.9 | 1.23 | 6.07 |
| TCGAGTAGGTTACGGGGGCATTTAGGGATGAAGA | 5.1 | 5.8 | 1.44 | 3.25 | 1.54 | 3.29 | 0.213 | 2.56 | 2.32 | 3.47 | 2.58 | 2.03 | 2.73 | 4.01 | 1.4 | 3.52 |
| CTATGTAGGTTAAGGGGGTCATTCGGTTTGAAAG | 6.81 | 7.73 | 4.23 | 5.97 | 12.4 | 6.04 | 1.33 | 3.54 | 3.85 | 5.36 | 3.97 | 2.56 | 5.74 | 3.79 | 1.93 | 6.78 |
| CCGAGTAGATTACGAGGGGGCATTCAGTGCGAAT | 0.434 | 0.871 | 0.638 | 2.73 | 3.64 | 1.79 | -0.0773 | 0.973 | 1.12 | 1.31 | 0.84 | 1.36 | 0.919 | 1.85 | -0.0543 | 3.03 |
| TCGAGTAGGTTACAGGGGCATTCAGGGATGAAGA | 3.72 | 4.1 | 0.898 | 1.17 | 0.587 | 1.5 | 0.487 | 1.59 | 1.64 | 1.1 | 0.679 | 0.69 | 1.29 | 2.65 | 0.735 | 1.42 |
| CTATGTAGGTTCAGGGGGTCATTCAGTTTGAAAG | 3.32 | 4.65 | 3.3 | 6.29 | 10.6 | 6.89 | 2.03 | 3.59 | 3.91 | 5.72 | 3.84 | 3.68 | 7.14 | 3.7 | 2.11 | 6.83 |
| CTATGTAGGTTAAGCGGGTCATTCAGTTTGAAAG | 7.52 | 7.09 | 2.08 | 3.8 | 8.04 | 3.31 | 0.415 | 2.16 | 2.58 | 2.62 | 1.94 | 1.29 | 3.17 | 2.56 | 0.448 | 3.14 |
| CCGAGTAGGTTACGAGGGGGCGTTCAGTGCGAAT | 5 | 4.63 | 1.55 | 4.3 | 3.24 | 2.59 | 0.353 | 1.72 | 1.42 | 2.52 | 1.89 | 1.17 | 1.42 | 3.16 | 0.485 | 2.88 |
| CTCTGTAGGTTAAGGGGGTCATTCAGTTTGAAAG | 5.92 | 6.03 | 3.78 | 6.17 | 12 | 6.17 | 1.78 | 3.6 | 3.87 | 5.32 | 4.07 | 2.52 | 5.91 | 3.86 | 2.34 | 5.47 |
| CTATGTAGGCTAAGGGGGTCATTCAGTTTGAAAG | 5.39 | 5.71 | 1.72 | 5.12 | 8.71 | 5.12 | 0.465 | 2.69 | 3.39 | 4.23 | 2.53 | 1.96 | 4.7 | 3.45 | 1.51 | 4.02 |
| CCGAGTAGGTTACGAGGGGGCATTCTGTGCGAAT | 4.91 | 4.3 | 2.19 | 4.42 | 1.05 | 3.12 | 0.262 | 2.01 | 2.05 | 3.13 | 2.43 | 1.11 | 1.68 | 3.55 | 0.547 | 2.56 |
| CCGAGTAGGTTACGCGGGGGCATTCAGTGCGAAT | 4.28 | 4.82 | 1.38 | 5.72 | 7.61 | 3.67 | 0.0169 | 2.29 | 2.09 | 3.1 | 2.15 | 1.8 | 2.23 | 4.51 | 0.878 | 3.76 |
| CTAAGTAGGTTAAGGGGGTCATTCAGTTTGAAAG | 7.83 | 7.65 | 3.59 | 5.74 | 11.4 | 5.63 | 1.86 | 3.43 | 3.97 | 4.97 | 4.03 | 2.69 | 5.62 | 3.64 | 2.28 | 6.08 |
